D2 antag: antagonists of human D2 dopamine receptor | 340,000 tested, 2% active | P14416 | inhibition, % at 10 µM | HEK293 TREx D2 cells, calcium flux, dopamine EC80; in the data active = inhibition above about 30%; inactive = below that, where a call was filed
Target sequence (P14416 whole entry, looked up): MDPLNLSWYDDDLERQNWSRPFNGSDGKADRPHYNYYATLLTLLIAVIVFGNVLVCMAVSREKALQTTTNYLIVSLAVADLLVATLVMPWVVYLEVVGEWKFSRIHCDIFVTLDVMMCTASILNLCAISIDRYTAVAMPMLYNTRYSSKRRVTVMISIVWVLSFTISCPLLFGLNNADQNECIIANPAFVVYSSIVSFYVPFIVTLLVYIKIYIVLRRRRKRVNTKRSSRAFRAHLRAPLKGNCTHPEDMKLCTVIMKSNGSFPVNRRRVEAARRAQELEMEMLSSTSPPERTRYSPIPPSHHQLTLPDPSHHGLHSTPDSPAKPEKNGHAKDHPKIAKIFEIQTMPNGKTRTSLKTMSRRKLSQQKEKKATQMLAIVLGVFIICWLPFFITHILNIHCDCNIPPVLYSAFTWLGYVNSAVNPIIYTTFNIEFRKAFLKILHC
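Inhibition of EC80 dopamine-driven calcium flux, recorded kinetically, defines activity here; cells are a tetracycline-induced HEK293 T-REx line expressing force-coupled D2.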
D2 PAM-1: positive allosteric modulators of human D2 dopamine receptor | potentiation, % (no concentration beside the values) | 360,000 tested, 0.23% active | DiscoveRx D2 beta-arrestin cells, luminescence, 90 min; 100% = 57 uM dopamine signal; in the data active = potentiation above about 50%; inconclusive = mostly about 30% to 49%
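PathHunter beta-arrestin assay in DiscoveRx D2 cells. Compounds were added with an EC20 of dopamine (50 nM final) for 90 min at 37 deg C. Luminescence was read 1 h after detection reagent, with 57 uM dopamine as the EC100 control.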
D2 ag-1: activates the human D2 dopamine receptor. P14416. HEK293 T-REx D2 cells, calcium flux agonist mode. activation, % at 2 µM. 340,000 tested, 0.53% active;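 active = activation over 3 SD above normal in the single-dose calcium agonist read, cut at about 30% in these data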
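Tetracycline-induced HEK293 Trex cells with D2 receptor force-coupled to calcium signaling, plated overnight at 30 C and loaded with no-wash calcium dye. Calcium flux read kinetically for 180 s after compound addition; responses flag agonists.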
D2 PAM-2: D2 dopamine receptor (human) potentiation; P14416; 340,000 tested, 0.34% active; AID 485347; HEK293 T-REx D2, calcium flux, EC20 dopamine potentiation; potentiation, % at 10 µM;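 active = potentiation over 3 SD above the plate norm, cut at about 30% in these data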
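Primary screen. Calcium kinetics in induced HEK293 T-REx D2 cells: compound pre-addition 180 s, EC20 dopamine, 180 s more.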
D2 ag-2: agonists of human D2 dopamine receptor (beta-arrestin). P14416. DiscoveRx PathHunter D2 beta-arrestin, luminescence, 90 min; 100% = 57 uM dopamine signal. activation, % (concentration not given with the values). 360,000 tested, 0.084% active. AID 624465; in the data active = activation above about 40%; inconclusive = between about 15% and that limit
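DiscoveRx PathHunter D2 beta-arrestin cells (2,100/well) attached overnight, then compound-stimulated 90 min at 37 C in HBSS/10 mM HEPES/0.1% Tween-20 buffer; beta-galactosidase complementation read by luminescence after 1 h at ambient temperature. Dopamine 57 uM final (EC100) as control.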
Numbers stand for hits; n = inactive; u = inconclusive; x = not tested or not shown. Hits are enriched below; roughly 2.4% of the tested compounds scored in any of these assays.

SMILES | D2 antag | D2 PAM-1 | D2 ag-1 | D2 PAM-2 | D2 ag-2
CCC(C)NC(=O)c1sc2ncccc2c1-n1c(C)ccc1C (stereo not drawn) | x | x | n | n | x
Cc1nn(-c2ccc(N3CCCC3)nn2)c(C)c1CCC(=O)N1CCN(c2ccccc2F)CC1 | x | x | n | n | x
COc1ccc(C)cc1NC(=O)N(C(C)C)C1CCN(C(C)=O)CC1 | x | x | n | n | x
O=C(OCC1CCCO1)c1ccc2c(c1)N(Cc1ccccc1)C(=O)c1ccccc1S2(=O)=O (stereo not drawn) | x | x | n | n | x
N#C/C(=C\c1c(N2CCOCC2)nc2ccccn2c1=O)C(=O)NC1CCS(=O)(=O)C1 (stereo not drawn) | 38 | n | n | n | n
O=C(O)c1n[nH]c2c1CCCCC2 | n | n | n | n | n
COc1ccc(C(=O)NCCc2csc(-c3ccc(Cl)cc3)n2)c(OC)c1 | x | x | n | n | x
CCCCOC(=O)C1[C@H]2C(=O)N(Cc3cccs3)C[C@]23C=C[C@H]1O3 (stereo partly drawn) | n | n | n | n | n
COc1ccc(/C=N/Nc2nc(-c3cccc(S(=O)(=O)N4CCCC4)c3)cs2)cc1OC | n | n | n | n | n
c1ccc(Cc2ccc(OCCN3CCOCC3)cc2)cc1 | n | n | n | n | n
CCCN1CCN(c2nc(-c3cccs3)nc3ccccc23)CC1 | 36.6 | n | n | n | n
O=C(c1ccc(N2C(=O)C3CC=C(Cl)CC3C2=O)cc1)N1CCCCC1 (stereo not drawn) | 37.7 | n | n | n | n
CC(C)CCNC(=O)COc1ccc2c(c1)C(=O)CC(C)(C)O2 | n | n | n | n | n
COc1ccc([N+](=O)[O-])cc1NC(=S)NC(NC(=O)Cc1ccc(OC)c(OC)c1)C(Cl)(Cl)Cl (stereo not drawn) | 74 | n | n | n | n
O=S(=O)(NCCc1ccc(F)cc1)c1cc(C(F)(F)F)ccc1Br | x | x | x | x | n
Cc1ccc(C)c(N2CCN(C(=O)c3c4c(nc5ccccc35)C(=O)N(C3CCCCC3)C4)CC2)c1 | x | x | x | n | x
COCCNC(=O)CSCc1c(F)cccc1Cl | n | n | n | n | n
COc1ccc(C)cc1NC(=O)CN1C(=O)CSc2ccc(S(=O)(=O)N3CCCC3)cc21 | n | n | n | n | n
Cn1cccc1CNC(=O)Nc1ccccc1 | n | n | n | n | n
CN(C)CCN(Cc1cc2cc3c(cc2[nH]c1=O)OCCO3)C(=S)NCC1CCCO1 (stereo not drawn) | 41 | n | n | n | n
O=C(Cn1nc([N+](=O)[O-])nc1Br)NC(c1ccccc1)c1ccccc1 | n | 58.0 | n | n | n
Cc1cc(C[n+]2cc(Br)ccc2N)c2ncccc2c1 | 32 | n | n | n | n
CN(Cc1ccccc1)C(=O)c1ccc2c(c1)N(Cc1ccc(Cl)cc1)C(=O)c1ccccc1S2=O (stereo not drawn) | x | x | n | n | x
Cc1ccc2[nH]c3c(c2c1)CCN(C)C3 | 33.7 | n | n | n | n
CN(C)c1ccc(/C=N/NC(=O)CNC(=O)c2ccc3c(c2)OCCO3)cc1 | n | n | n | n | n
SMILES | D2 antag | D2 PAM-1 | D2 ag-1 | D2 PAM-2 | D2 ag-2
CC(=O)c1c(C)oc2c1cc(NS(=O)(=O)c1ccc(Cl)c(C)c1)c1ccccc12 | x | x | n | n | x
O=C(N1CCCCCC1)N1CCN(S(=O)(=O)c2ccccc2)CC1 | n | n | n | n | n
CCN(CC)c1ccc(NC(=O)C2CC(=O)N(Cc3ccccc3)C2)cc1 (stereo not drawn) | n | n | n | n | n
COc1ccc(CNC(=O)c2cc(-c3ccccc3OC)on2)cc1 | 91.3 | n | n | n | n
COCCn1c(SCc2nc3sc(C(=O)OC)c(C)c3c(=O)[nH]2)nc2ccccc21 | 31 | n | n | n | n
N#C/C(=C1\C(=O)Nc2c(Cl)cc(Cl)cc21)c1nnc2n1CCCCC2 | x | 67 | x | x | n
COc1c2c(cc3c1C(CC(O)Cc1ccccc1)N(C)CC3)OCO2 (stereo not drawn) | 57 | n | n | n | n
COc1ccc(-c2cc(C#N)nc(N3CCN(C)CC3)n2)cc1 | 55.0 | n | n | n | n
CN1CCCN(C(c2ccccc2)c2ccc(Cl)cc2)CC1 (stereo not drawn) | 82 | n | n | n | n
COc1ccc(NC(c2ccccc2)c2ccncc2)cc1 (stereo not drawn) | 41 | n | n | n | n
O=C(NCCN1CCN(c2ccccc2)CC1)c1cccn2c(=O)c3ccccc3nc12 | n | n | n | n | n
CCOc1ccccc1NC(=O)CSc1nnnn1-c1ccccc1 | 31 | n | n | n | n
CN(Cc1ccccc1)C(=O)c1ccc(NC(=O)c2ccccc2)cc1 | n | n | n | 37 | n
Cc1ccc(NC(=S)Nc2ccc3[nH]c(=O)[nH]c3c2)cc1C | n | n | n | n | n
